A number with no mark means an inactive call. Inconclusive results are not listed. A call without a number means that no potency is given here. Activity calls are given as the source filed them. Unless noted, the call rests on the fitted dose curve; in most records, active means well fitted curve in the direction sought with a large enough effect; inconclusive means small, poorly fitted or top-dose-only effect, or another doubt; inactive means no such curve, though single readings can be large; an effect the other way counts as inactive or inconclusive.
Tests used:
[1] = target: Atrial natriuretic peptide receptor 2 (Homo sapiens) (UniProt P20594); assay: Natriuretic polypeptide receptor (hNpr2) antagonism - Pilot subtype selectivity assay (AID 1347050; calls by dose curve; further: potency means the concentration at half of the fitted maximal effect); settings: NPR2-expressing cells, cGMP antagonist-mode read-out; series mostly up to 38.3 µM
Atrial natriuretic peptide receptor 2 (Homo sapiens), sequence (P20594 whole entry, looked up): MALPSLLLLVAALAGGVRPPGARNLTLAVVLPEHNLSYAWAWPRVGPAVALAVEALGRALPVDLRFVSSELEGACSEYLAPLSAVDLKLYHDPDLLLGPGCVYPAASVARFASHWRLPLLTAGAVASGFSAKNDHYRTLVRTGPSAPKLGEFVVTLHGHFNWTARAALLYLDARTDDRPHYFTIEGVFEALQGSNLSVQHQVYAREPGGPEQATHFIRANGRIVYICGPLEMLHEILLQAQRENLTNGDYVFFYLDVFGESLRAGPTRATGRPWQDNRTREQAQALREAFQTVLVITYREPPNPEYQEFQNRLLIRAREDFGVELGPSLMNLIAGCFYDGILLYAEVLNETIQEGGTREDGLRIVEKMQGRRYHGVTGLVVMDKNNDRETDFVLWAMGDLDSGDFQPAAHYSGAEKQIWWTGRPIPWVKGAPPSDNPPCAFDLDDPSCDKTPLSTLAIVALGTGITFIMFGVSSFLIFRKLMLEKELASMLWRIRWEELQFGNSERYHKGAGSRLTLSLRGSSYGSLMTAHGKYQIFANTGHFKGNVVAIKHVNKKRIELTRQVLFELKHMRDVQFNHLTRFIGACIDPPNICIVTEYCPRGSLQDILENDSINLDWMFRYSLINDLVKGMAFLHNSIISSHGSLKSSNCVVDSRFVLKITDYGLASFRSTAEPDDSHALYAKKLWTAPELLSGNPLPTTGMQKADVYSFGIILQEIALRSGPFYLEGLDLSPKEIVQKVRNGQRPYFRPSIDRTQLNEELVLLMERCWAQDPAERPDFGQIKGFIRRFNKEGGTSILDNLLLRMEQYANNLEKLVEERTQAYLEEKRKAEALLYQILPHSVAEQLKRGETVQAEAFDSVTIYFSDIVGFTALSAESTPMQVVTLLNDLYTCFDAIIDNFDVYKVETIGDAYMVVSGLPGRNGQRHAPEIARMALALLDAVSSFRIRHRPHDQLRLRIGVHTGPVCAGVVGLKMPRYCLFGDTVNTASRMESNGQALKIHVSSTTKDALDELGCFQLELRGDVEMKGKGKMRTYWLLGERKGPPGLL
Procedure, shortened: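 Luminescence from a genetically encoded cGMP luciferase biosensor in hNpr2-expressing HEK293 cells is read before and 20 min after adding 1 nM hNppC. Test compounds, in interplate 1:5 titrations, are added 30-50 min ahead of the agonist.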

[2] = NS1 protein of Zika virus - qHTS assay to identify small molecule inhibitors in human HEK 293 cells (AID 1347053); settings: HEK293 ZIKV MR766 infection, NS1 TR-FRET, 24 h; series mostly up to 46.1 µM; further: nearly all actives have a fitted effect of over 55% in size
Procedure, shortened: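 Compound-treated (1 h pre-infection) HEK 293 cells infected with ZIKV MR766, MOI = 0.5; after 24 h at 37 C, NS1 read by TR-FRET; data normalized to uninfected and infected controls.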

[3] = target: T1, Tyrosine-protein phosphatase non-receptor type substrate 1 (Homo sapiens) + Leukocyte surface antigen CD47 (Homo sapiens) (UniProt P78324+Q08722); assay: CD47-SIRPalpha protein protein interaction - HTRF assay qHTS validation (AID 1347058; active means well fitted curve in the direction sought with a large enough effect in the signal ratio, not every such curve was filed as active; the % refers to the signal ratio); settings: TR-FRET HTRF CD47-His / biotin-SIRPalpha binding, ratio 665/615; series mostly up to 38.3 µM
T1 sequence (P78324 whole entry, looked up, the tested form may be a part): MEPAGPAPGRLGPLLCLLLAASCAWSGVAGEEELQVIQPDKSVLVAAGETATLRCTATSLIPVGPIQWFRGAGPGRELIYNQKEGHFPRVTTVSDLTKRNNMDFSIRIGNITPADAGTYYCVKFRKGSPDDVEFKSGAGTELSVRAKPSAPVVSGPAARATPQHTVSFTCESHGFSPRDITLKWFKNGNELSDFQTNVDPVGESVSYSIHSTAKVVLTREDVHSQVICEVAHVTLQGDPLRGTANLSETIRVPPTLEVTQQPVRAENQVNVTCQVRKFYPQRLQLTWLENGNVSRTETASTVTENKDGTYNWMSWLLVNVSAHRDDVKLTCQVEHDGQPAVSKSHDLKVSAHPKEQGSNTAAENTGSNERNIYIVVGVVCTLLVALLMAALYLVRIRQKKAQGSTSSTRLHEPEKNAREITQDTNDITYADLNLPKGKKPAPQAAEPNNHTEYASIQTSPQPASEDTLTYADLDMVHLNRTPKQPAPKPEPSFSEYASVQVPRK
T1 sequence (Q08722 whole entry, looked up, the tested form may be a part): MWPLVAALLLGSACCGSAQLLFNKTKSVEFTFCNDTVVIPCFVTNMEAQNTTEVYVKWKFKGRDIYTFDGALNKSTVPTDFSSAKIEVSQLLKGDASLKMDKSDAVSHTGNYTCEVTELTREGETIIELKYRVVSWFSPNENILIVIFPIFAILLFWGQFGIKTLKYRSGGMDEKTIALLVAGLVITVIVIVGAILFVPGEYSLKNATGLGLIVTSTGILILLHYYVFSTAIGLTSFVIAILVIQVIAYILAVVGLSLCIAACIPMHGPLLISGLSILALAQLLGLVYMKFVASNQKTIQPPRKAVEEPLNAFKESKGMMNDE
Procedure, shortened: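 Soluble extracellular domains (6His-CD47, Avi-tag-biotinylated SIRPalpha) in PBS pH 7.4 with 0.05% IGEPAL CA-630. Compounds were preincubated 30 min at RT with CD47 and anti-His-Eu, then SIRPalpha and SAV-XL665 were added. TR-FRET 665/615 ratio.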

[4] = target: T1, Tyrosine-protein phosphatase non-receptor type substrate 1 (Homo sapiens) + Leukocyte surface antigen CD47 (Homo sapiens); assay: CD47-SIRPalpha protein protein interaction - Alpha assay qHTS validation (AID 1347059); settings: AlphaScreen CD47-His/biotin-SIRPalpha binding, LOPAC; series mostly up to 38.3 µM;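 further: bead proximity luminescence from CD47 binding SIRPalpha after compound preincubation with SIRPalpha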
Procedure, shortened: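 SIRPalpha-biotin 25 nM + cpd, 30 min RT, dark; add CD47-His 12.5 nM, 30 min; add Ni-NTA/SAV beads 10 ug/mL, 30 min; AlphaScreen. Buffer PBS pH 7.4 + 0.05% IGEPAL CA-630. Non-biotinylated SIRPalpha as control inhibitor.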

[5] = target: Parathyroid hormone/parathyroid hormone-related peptide receptor (Homo sapiens) (UniProt Q03431); assay: qHTS for PTHR1 Agonists: Optimization Screen against the NCGC LOPAC library (AID 1347079); settings: HEK293 GP2 PTHR1 GloSensor cAMP luminescence, 1 h; series mostly up to 57.1 µM;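 further: GloSensor cAMP luminescence in HEK-293 GP2 cells expressing human PTHR1 with IBMX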
Parathyroid hormone/parathyroid hormone-related peptide receptor (Homo sapiens), sequence (Q03431 whole entry, looked up): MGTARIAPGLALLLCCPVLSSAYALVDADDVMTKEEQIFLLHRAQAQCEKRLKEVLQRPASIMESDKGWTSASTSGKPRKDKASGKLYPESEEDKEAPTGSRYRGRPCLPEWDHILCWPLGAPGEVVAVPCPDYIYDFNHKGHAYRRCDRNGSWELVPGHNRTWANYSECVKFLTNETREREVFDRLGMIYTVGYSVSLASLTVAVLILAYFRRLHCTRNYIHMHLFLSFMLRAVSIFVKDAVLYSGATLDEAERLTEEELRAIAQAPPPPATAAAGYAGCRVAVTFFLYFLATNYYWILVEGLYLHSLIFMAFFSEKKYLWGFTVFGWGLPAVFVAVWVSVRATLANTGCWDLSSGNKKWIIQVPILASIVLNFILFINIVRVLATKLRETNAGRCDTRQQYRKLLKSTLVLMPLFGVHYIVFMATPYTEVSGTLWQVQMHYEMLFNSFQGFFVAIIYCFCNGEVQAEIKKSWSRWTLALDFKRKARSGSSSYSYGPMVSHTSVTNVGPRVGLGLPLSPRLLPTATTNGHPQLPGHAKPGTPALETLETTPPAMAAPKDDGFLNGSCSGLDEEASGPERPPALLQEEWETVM
Procedure, shortened: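 Signal increase flags agonism. GP2 cells, derived from HEK-293, express human PTHR1 and a GloSensor cAMP construct.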

[6] = qHTS of pediatric cancer cell lines to identify multiple opportunities for drug repurposing: Primary screen for TC32 cells (AID 1347089); settings: TC32 Ewing sarcoma viability, CellTiter-Glo luminescence, 48 h; series mostly up to 45.8 µM; further: nearly all actives have a fitted effect of over 60% in size; further: potency means the concentration at half of the fitted maximal effect
Procedure, shortened: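 Luminescent ATP read-out (CellTiter-Glo) of metabolically active TC32 cells after 48 h exposure. Concentration-response curves came from 11-point (MIPE, 0.78 nM–46 µM) or 8-point (NPC, 0.59 nM–46 µM) primary titrations; follow-up used 11 points.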

[7] = qHTS of pediatric cancer cell lines to identify multiple opportunities for drug repurposing: Primary screen for DAOY cells (AID 1347090); settings: DAOY medulloblastoma viability, CellTiter-Glo luminescence, 48 h; series mostly up to 46 µM; further: nearly all actives have a fitted effect of over 55% in size; further: potency means the concentration at half of the fitted maximal effect
Procedure, shortened: (§1)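 Viability measured as metabolically active cells via CellTiter-Glo luminescence following 48 hours of compound exposure, 11-point dilutions in confirmatory testing. 500-1,000 cells/well plated 5 hours before dosing; controls were DMSO and 2.3 µM bortezomib.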

[8] = qHTS of pediatric cancer cell lines to identify multiple opportunities for drug repurposing: Primary screen for SJ-GBM2 cells (AID 1347091); settings: SJ-GBM2 viability, CellTiter-Glo luminescence, 48 h; series mostly up to 46 µM; further: potency means the concentration at half of the fitted maximal effect
Procedure, shortened: as §1

[9] = qHTS of pediatric cancer cell lines to identify multiple opportunities for drug repurposing: Primary screen for A673 cells (AID 1347092); settings: A673 Ewing sarcoma viability, CellTiter-Glo ATP luminescence, 48 h; series mostly up to 46 µM; further: nearly all actives have a fitted effect of over 45% in size; further: potency means the concentration at half of the fitted maximal effect
Procedure, shortened: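 Cell viability of A673 measured by CellTiter-Glo ATP luminescence after 48 hours compound exposure. Dilution series spanned 0.78 nM to 46 µM (MIPE, 11-point) or 0.59 nM to 46 µM (NPC, 8-point); bortezomib 2.3 uM positive control.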

[10] = target: T1, Tyrosine-protein phosphatase non-receptor type substrate 1 (Homo sapiens) + Leukocyte surface antigen CD47 (Homo sapiens); assay: CD47-SIRPalpha protein protein interaction - LANCE assay qHTS validation (AID 1347057; active means well fitted curve in the direction sought with a large enough effect in the signal ratio, with a control signal flat, not every such curve was filed as active; the % refers to the signal ratio); settings: Recombinant CD47-His / biotin-SIRPalpha, TR-FRET ratio; series mostly up to 38.3 µM
Procedure, shortened: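 Inhibition of soluble CD47/SIRPalpha ectodomain association by titrated compounds, measured as 665/615 nm time-resolved FRET ratio after sequential 30 min room-temperature incubations.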

Structure (SMILES)	Potency [1]	Potency [2]	outcome [3]	outcome [4]	Potency [5]	Potency [6]	Potency [7]	Potency [8]	Potency [9]	outcome [10]	activity change, negative = cytotoxic [6]	activity change, negative = cytotoxic [7]	activity change, negative = cytotoxic [8]	activity change, negative = cytotoxic [9]
CC(C)C(=O)c1c(C(C)C)nn2ccccc12	inactive	inactive	inactive	inactive	inactive	inactive	inactive	inactive	inactive	–	–	–	–	–
CC(C(O)c1ccc(O)cc1)N1CCC(Cc2ccccc2)CC1 (configuration not stated)	inactive	inactive	inactive	inactive	inactive	inactive	inactive	inactive	inactive	–	–	–	–	–
CC(C)NC[C@H](O)c1ccc(O)c(O)c1	inactive	inactive	inactive	inactive	–	–	–	–	–	inactive	–	–	–	–
CCN(CC)CCOC(=O)C1(C2CCCCC2)CCCCC1	inactive	inactive	inactive	inactive	inactive	inactive	inactive	–	inactive	–	–	–	–	–
C[C@]12C[C@H](O)[C@H]3[C@@H](CCC4=CC(=O)CC[C@@]43C)[C@@H]1CC[C@@H]2C(=O)CO	inactive	inactive	inactive	inactive	inactive	inactive	inactive	inactive	inactive	–	–	–	–	–
COc1ccc(Cl)cc1C(=O)NCCc1ccc(S(=O)(=O)NC(=O)NC2CCCCC2)cc1	inactive	inactive	inactive	inactive	inactive	inactive	inactive	inactive	inactive	–	–	–	–	–
CCN(CC)C(C)CN1c2ccccc2Sc2ccccc21 (configuration not stated)	inactive	inactive	–	inactive	inactive	inactive	inactive	inactive	inactive	–	–	–	–	–
CC1=C(/C=C/C(C)=C/C=C/C(C)=C/C(=O)O)C(C)(C)CCC1	inactive	inactive	inactive	inactive	inactive	inactive	inactive	inactive	inactive	–	–	–	–	–
CC1=C(CC(=O)O)c2cc(F)ccc2/C1=C\c1ccc(S(C)(=O)=O)cc1	inactive	inactive	–	inactive	inactive	inactive	inactive	inactive	inactive	–	–	–	–	–
NC(N)=NCCC[C@H](N)C(=O)O	inactive	inactive	–	–	inactive	–	–	–	–	–	3.73% [at 4.81 µM]	-2.71% [at 4.84 µM]	11.2% [at 4.84 µM]	0.848% [at 4.84 µM]
NC1CCN(c2cccc(Cl)n2)CC1	inactive	inactive	–	–	inactive	inactive	inactive	inactive	inactive	–	–	–	–	–
OCc1cc(C(O)CNCCCCCCOCCCCc2ccccc2)ccc1O (configuration not stated)	inactive	inactive	inactive	inactive	inactive	inactive	inactive	–	21.1 µM (active)	–	–	–	–	–
CC(C)(C)c1onc(OCP(=O)(O)O)c1CC(N)C(=O)O (configuration not stated)	inactive	inactive	–	inactive	inactive	–	–	–	–	–	–	–	–	–
CC(CN1c2ccccc2Sc2ccccc21)N(C)C (configuration not stated)	inactive	inactive	–	inactive	inactive	inactive	inactive	inactive	inactive	inactive	–	–	–	–
O=C1N=C(O)CN1/N=C/c1ccc(-c2ccc([N+](=O)[O-])cc2)o1	inactive	inactive	–	inactive	inactive	inactive	inactive	inactive	inactive	–	–	–	–	–
CN(C)CCCN1c2ccccc2CCc2ccccc21	16.5 µM (active)	inactive	inactive	inactive	inactive	inactive	inactive	inactive	–	–	–	–	–	–
CCCCCCCCCCCCCCCC(=O)NCCO	inactive	inactive	–	–	inactive	inactive	inactive	inactive	inactive	–	–	–	–	–
C#CCN(C)Cc1ccccc1	inactive	inactive	inactive	inactive	inactive	inactive	inactive	inactive	inactive	–	–	–	–	–
CC(=O)OCC(=O)[C@@]1(O)CC[C@H]2[C@@H]3CCC4=CC(=O)CC[C@]4(C)[C@H]3C(=O)C[C@@]21C	inactive	inactive	inactive	inactive	inactive	inactive	inactive	inactive	inactive	–	–	–	–	–
CC[C@H]1CN2CCc3cc(OC)c(OC)cc3[C@@H]2C[C@@H]1C[C@H]1NCCc2cc(OC)c(OC)cc21	inactive	inactive	inactive	inactive	inactive	0.333 µM (active)	1.06 µM (active)	0.237 µM (active)	–	–	–	–	–	–
N=c1c[n+](N2CCOCC2)[n-]o1	inactive	inactive	–	inactive	inactive	–	–	–	–	–	–	–	–	–
CC1=C(CC(=O)O)c2cc(F)ccc2/C1=C\c1ccc(S(C)=O)cc1 (configuration not stated)	inactive	inactive	–	–	inactive	inactive	inactive	inactive	inactive	–	–	–	–	–
Nc1cc(=O)[nH]c(N)n1	inactive	inactive	–	inactive	inactive	inactive	inactive	inactive	inactive	–	–	–	–	–

From PubChem BioAssay (NCATS)
